Measurements: PubChem BioAssay AID463173 (ICCB-Longwood Screening Facility, Harvard Medical School, 2010)
About 4,300 (8.3%) of roughly 52,000 compounds were called active. This excerpt belongs to a sample that is enriched for actives. Values without a mark were called inactive. No stated cut-off is given here; in the data, active means survival mostly below about 52% (no sharp cut-off); inactive means mostly above about 56%.

Each compound was assayed on DeltatarO mutant (assay: growth inhibition of S. aureus wild type versus tarO mutant, primary screen, teichoic acid synthesis inhibitors, RN4220, OD600 (AID 463173)). Conditions: OD600, 18 h, active compounds read low, screened at 18.75 µg/mL (by protocol).

| SMILES | survival |
| --- | --- |
| C=CCc1ccccc1OCCn1c(C2CC(=O)N(Cc3ccc(F)cc3)C2)nc2ccccc21 (stereo unspecified) | 0% (active) |
| CCOc1ccc(NC(=O)CC2C(=O)N(c3cccc(C)c3)C(=O)N2Cc2ccco2)cc1 (stereo unspecified) | 83% |
| COc1ccc(Br)cc1CNC(=O)CCSCc1ccc(Cl)cc1 | 73% |
| CCOC(=O)COc1ccc(/C=C(\C#N)c2nc3ccc(C)cc3[nH]2)cc1OC | 43% (active) |
| Cc1ccc(NC(=O)Cn2c(=O)ccc3cc(S(=O)(=O)N4CCCC4)ccc32)cc1N(C)C | 32% (active) |
| COc1ccc(S(=O)(=O)c2c(O)c3ccc(C(=O)NCc4ccc(F)cc4)cc3[nH]c2=O)cc1 | 108% |
| O=S(=O)(Nc1nc2n(n1)C(c1ccc(F)cc1)C=C(c1ccccc1)N2)c1ccccc1 (stereo unspecified) | 73% |
| CN(Cc1ccccc1)c1ccc(-c2nc(-c3ccccn3)no2)cc1[N+](=O)[O-] | 34% (active) |
| CC(C)COC(=O)Cc1c(O)c2ccccc2[nH]c1=O | 39% (active) |
| CC1=C(c2ccc(C)c(C)c2)S(=O)(=O)N(Cc2ccc(C(=O)NCc3cccc(C)c3)cc2)C1=O | 77% |
| Cc1ccc(C)c(NC(=O)c2ccc3c(c2)CCN3S(=O)(=O)c2ccccc2)c1 | 40% (active) |
| Cc1ccc(C)c(N2CCN(C(=O)C3CCN(Cc4nc(-c5cccc(Cl)c5)oc4C)CC3)CC2)c1 | 47% |
| CCc1cccc(C)c1NC(=O)Cn1ccn(-c2ccc(F)cc2)c(=O)c1=O | 52% |
| C=CCn1cc(/C=C(/C#N)C(=O)OCC)c2ccccc21 | 83% |
| O=C(COc1ccccc1)Nc1sc2c(c1C(=O)Nc1ccccc1)CCCCC2 | 85% |
| Cc1cccc(N2CCN(S(=O)(=O)c3ccc4oc(=O)c5ncn(C)c5c4c3)CC2C)c1 (stereo unspecified) | 77% |
| Cc1cccc(NC(=O)NC2COc3ccccc3C2)c1C (stereo unspecified) | 69% |
| Cc1ccc(CSc2oc(-c3ccco3)nc2S(=O)(=O)c2ccc(Cl)cc2)cc1 | 63% |
| Cc1ccc2c(c1)-c1c(cnn1CC(=O)N1CCN(c3ccccc3F)CC1)CO2 | 73% |
| Oc1c(C(c2ccc(F)cc2)N2CCN(Cc3ccccc3)CC2)sc2nc(-c3ccco3)nn12 (stereo unspecified) | 73% |
| O=C(COc1ccccc1)Nc1c(Cl)ccc2nsnc12 | 74% |
| CC(CCc1ccccc1)NC(=O)Cn1c(=O)nc(-c2ccccc2)c2cc(Cl)ccc21 (stereo unspecified) | 80% |
| O=C(Nc1cccc(C(F)(F)F)c1)c1cc(-c2ccc(Cl)cc2)on1 | 77% |

| SMILES | survival |
| --- | --- |
| CC1C(=O)OC(c2ccccc2)C(C)(C)C1=O (stereo unspecified) | 94% |
| COCCn1c(C)cc(O)c(C(c2ccccc2F)N2CCN(c3ccccc3)CC2)c1=O (stereo unspecified) | 79% |
| Cc1ccc(C(=O)Nc2ccc(Br)cc2)cc1S(=O)(=O)NCc1ccccc1 | 83% |
| O=C(COc1ccccc1)N(Cc1cccnc1)c1nc2c(F)cccc2s1 | 84% |
| CCc1ccc(NC(=O)CC(c2cc(OC)c(OC)c(OC)c2)N2Cc3ccccc3C2=O)cc1 (stereo unspecified) | 79% |
| Cc1ccc(-c2ccc(=O)n(Cc3cc(C)ccc3C)n2)cc1 | 57% (active) |
| O=C(Nc1cccc(Cl)c1)c1c(NC(=O)C(F)(F)F)sc2c1CCCC2 | -2% (active) |
| COc1ccc(C(C)=O)cc1CSc1nc(NCCc2ccccc2)c2ccccc2n1 | 60% |
| CCN(C(=O)c1coc(=O)c2ccccc12)c1ccccc1C | 113% |
| CCOC(=O)N1CCN(C(=O)c2ccc3c(c2)N(Cc2cccc(Cl)c2)C(=O)c2ccccc2S3=O)CC1 (stereo unspecified) | 102% |
| Cc1ccc(C)c(N2CCN(C(=O)c3cccc(-n4c(C)nc5cccnc54)c3)CC2)c1 | 78% |
| CC(C(=O)N1CCCC1)N1CCN(c2ccc(F)cc2)CC1 (stereo unspecified) | 87% |
| COc1cccc(C(=O)N2CCC(c3nc4ccccc4s3)CC2)c1 | 70% |
| O=C(CSc1c2c(nc3ccc(Cl)cc13)CCCC2)N1CCCCC1 | 22% (active) |
| COc1ccc(-c2n[nH]c3c2C(c2ccc(O)cc2)N(c2ccc(Br)cc2)C3=O)cc1 (stereo unspecified) | -3% (active) |
| CCOc1ccc(S(=O)(=O)N2CCN(c3cc(Cl)ccc3Cl)CC2)c2ccccc12 | 64% |
| Cc1cccc(CN2C(=O)c3ccccc3Sc3ccc(C(=O)NCCCN4CCOCC4)cc32)c1 | 37% (active) |
| CC(=O)Nc1ccc(S(=O)(=O)NC2=NCN(CCO)CN2)cc1 | 89% |
| COc1ccc(-c2nc(CS(=O)(=O)CC(=O)NCc3ccccc3Br)c(C)o2)cc1 | 41% (active) |
| COc1ccccc1Nc1nc(Nc2cccc(C(F)(F)F)c2)nc(N2CCOCC2)n1 | 73% |
| CCC(C(=O)Nc1cc(F)ccc1F)n1nc(-c2cc(C)ccc2C)ccc1=O (stereo unspecified) | 38% (active) |
| Cc1ccc(S(=O)(=O)Nc2cc(Cl)c3oc4c(c3c2)CCCC4)cc1 | 117% |
| O=C(CCSCc1ccccc1Cl)NCc1ccc(F)cc1Cl | 8% (active) |

| SMILES | survival |
| --- | --- |
| CCS(=O)(=O)c1ncc(Cl)c(C(=O)Nc2c(C(=O)Nc3cccc(C)c3)oc3ccccc23)n1 | 67% |
| Cc1ccc(Cn2c(=O)c3cccnc3n(CC(=O)Nc3cc(Cl)ccc3C)c2=O)cc1 | 85% |
| CCOc1ccccc1NC(=O)C1CCN(S(=O)(=O)c2cccs2)CC1 | 58% |
| COC(=O)c1cnc(N2CCN(c3ccccc3F)CC2)c2ccccc12 | 86% |
| COc1ccc(CCN(Cc2cc3cc(C)ccc3n3nnnc23)C(=O)N(C)C)cc1OC | 86% |
| Cc1ccn2c(Nc3ccccc3)c(-c3c[nH]c4ccccc34)nc2c1 | 86% |
| Cc1ccc(C(=O)N2CCC(C(N)=O)CC2)cc1NC(=O)c1nsc2ccccc12 | 87% |
| Cc1ccc(C(C)(C)C)c(OCC(=O)NCCc2nc3ccccc3[nH]2)c1 | 70% |
| COc1ccc(N2CCN(S(=O)(=O)c3ccc4c(c3)C(C(C)C)C(=O)N4)CC2)cc1 (stereo unspecified) | 125% |
| COc1ccc(/C=C(\C#N)c2nc3ccccc3n2C)c(OC)c1 | 29% (active) |
| CCC1CCCCN1S(=O)(=O)c1ccc(C(=O)Nc2sc3c(c2C(N)=O)CCC3)cc1 (stereo unspecified) | 68% |
| Cc1nc2nc(C)c(NS(=O)(=O)c3ccc(CC(C)C)cc3)c(=O)n2[nH]1 | 89% |
| O=C(NC1CC(=O)N(c2cccc(F)c2)C1)c1ccc(S(=O)(=O)N2CCOCC2)cc1 (stereo unspecified) | 76% |
| Cc1ccc(NC(=O)[C@H](Cc2ccccc2)N2Cc3ccccc3C2=O)cc1 | 81% |
| Cc1ccc2nc(-c3ccccc3F)c(Nc3ccc(Cl)cc3)n2c1 | 16% |
| CC1CN(C(=O)N2CCC(C(=O)NCc3ccccc3F)CC2)c2cc(Cl)ccc2O1 (stereo unspecified) | 60% |
| CC(=O)Nc1ccccc1-c1nc2ccccc2n(C(C)C(=O)Nc2ccccc2C(F)(F)F)c1=O (stereo unspecified) | 98% |
| CCCCc1nn2c(=O)cc(COC(=O)c3ccccc3C)nc2s1 | 83% |
| CCOC(=O)c1cccc(NC(=O)NCc2cccn2Cc2ccccc2)c1 | 119% |
| COc1ccc2oc(=O)cc(CN3CCN(C(=O)c4ccccc4Br)CC3)c2c1 | 44% (active) |
| COc1ccccc1N1CCN(c2ncnc3c2nc2n3CCCC2)CC1 | 67% |
| COc1ccc(-c2noc(CSc3nnc(C)n3-c3ccc(OC)cc3)n2)cc1 | 77% |
| CCc1ccc(CNC(=O)c2cc3c(=O)oc4ccc(C)cc4c3s2)cc1 | 82% |

| SMILES | survival |
| --- | --- |
| COc1ccc(CCNC(=O)C(=O)NCC(c2cccs2)S(=O)(=O)c2ccc(C)cc2)cc1 (stereo unspecified) | 69% |
| Cc1ccc(C)c(NC(=O)c2nc(S(C)(=O)=O)ncc2N(Cc2ccc(C(C)(C)C)cc2)Cc2ccco2)c1 | 55% (active) |
| Cc1cc(C)cc(NS(=O)(=O)c2ccc3[nH]cc(C(=O)N(C)Cc4ccccc4)c(=O)c3c2)c1 | 102% |
| COc1ccc(CNC(=O)c2ccc(N3CCCC3)c(NC(=O)NCc3ccc(F)cc3)c2)cc1 | 93% |
| O=C(Nc1ccccc1Cl)N1CCc2ccccc2C1 | 91% |
| Cc1sc2c(c1C)c(=O)n(-c1ccc(Cl)cc1)c(=O)n2Cc1cc(=O)n2cc(Br)ccc2n1 | 76% |
| Cc1ccc(S(=O)(=O)c2nc(-c3ccco3)oc2SCC(C)C)cc1 | 48% (active) |
| Cc1cccc2c1-c1sc(C(=O)NCCCN3CCN(c4ccccc4F)CC3)cc1CO2 | 63% |
| COc1ccc(C(C)=O)cc1CSc1nc(NCc2ccccc2)c2ccccc2n1 | 89% |
| Cc1ccc(/C=C/c2onc(C)c2S(=O)(=O)N2CCC(C(=O)N3CCN(c4cccc(C)c4)C(C)C3)CC2)cc1 (stereo unspecified) | 67% |
| Cc1c(C(=O)N(C)C)sc2c1c(=O)n(-c1ccc(Cl)c(Cl)c1)c(=O)n2CC(=O)Nc1cccc(C(F)(F)F)c1 | 46% (active) |
| CCc1ccc(NC(=O)CC2C(=O)N(c3ccc(Cl)cc3)C(=O)N2Cc2cccs2)cc1 (stereo unspecified) | 60% |
| Cc1oc2ccc(O)c(CN3CCN(Cc4ccccc4)CC3)c2c1C(=O)Nc1ccccc1 | 68% |
| COc1ccc(CC(=O)Nc2sc3c(c2C(=O)Nc2ccc(C)cc2)CCCCC3)cc1 | 131% |
| COc1ccc(C(=O)c2oc3ccccc3c2NC(=O)c2cccc(OC)c2)cc1 | 58% |
| COc1cccc(CN(C(=O)c2cccc(C)c2)C2CCS(=O)(=O)C2)c1 (stereo unspecified) | 65% |
| CCOC(=O)C1CCN(C(=O)c2ccc3c(c2)sc2nc(-c4ccc(OCC)cc4)cn23)CC1 | 69% |
| COc1ccc(OC)c(NC(=O)CSC2=Nc3ccccc3C3=NC(CCC(=O)NCc4ccco4)C(=O)N23)c1 (stereo unspecified) | 78% |
| Cc1cccc(NC(=O)c2oc3ccccc3c2NC(=O)c2cc(=O)c3ccccc3o2)c1 | 73% |
| Cc1ccc(-c2nnc(Nc3ccc(O)cc3)c3ccccc23)cc1S(=O)(=O)NCC1CCCO1 (stereo unspecified) | 93% |
| COc1cc(-c2nc3cccc(C)n3c2Nc2ccc3c(c2)OCCO3)ccc1O | 76% |
| CCOC(=O)C1CCN(c2c(C(=O)c3ccc(C)cc3)cnc3ccc(F)cc23)CC1 | 2% (active) |
